Three molecules from PubChem BioAssay AID652020 (National Center for Advancing Translational Sciences (NCATS), 2013) can be followed below.

The other results are listed elsewhere or left out. Records with an inconclusive call do not appear. Activity calls are given as the source filed them. Calls come from the whole dose curve; as a rule, active = well fitted curve in the direction sought with a large enough effect; inconclusive = small, poorly fitted or top-dose-only effect, or another doubt; inactive = no such curve, though single readings can be large or run the other way.

In the experiment the target is Glutathione reductase, mitochondrial (Homo sapiens) (UniProt P00390). As to the kind of experiment: qHTS Assay for Inhibitors of Mammalian Selenoprotein Thioredoxin Reductase 1 (TrxR1): Counterassay in Glutathione Reductase (GR). The conditions noted are these: purified GR, DTNB reduction absorbance 405 nm kinetic; series mostly up to 57.1 µM. The source says: The selenoprotein thioredoxin reductase (TrxR; EC 1.8.1.9) is a FAD containing homodimeric pyridine nucleotide-disulfide oxidoreductase with many cellular roles. Together with NADPH and its prime substrate thioredoxin (Trx), the enzyme forms the core of the Trx system. The mammalian Trx system exerts a wide spectrum of functions including redox regulation, antioxidant defense, regulation of transcription factors as well as support of cell growth and replication. Many of these functions involve the reduction of Trx, which may subsequently reduce a number of different substrates including ribonucleotide reductase, peroxiredoxins or NFkB. Mammalian TrxR itself also has a broad substrate specificity, reducing both protein and non-protein substrates, including low molecular weight compounds such as dehydroascorbate, lipoic acid, ubiquinone, and juglone. In addition, several drugs in clinical use for anticancer treatment are indeed known to target TrxR1. This assay is counterassay using a yeast glutathione reductase (GR) assay. The desired outcome is inactivity in this assay. NIH Molecular Libraries Probe Production Network [MLPCN] NIH Chemical Genomics Center [NCGC] MLPCN Grant: MH090846 Assay Provider: Elias Arner, Karolinska Institute
Sequence of Glutathione reductase, mitochondrial (Homo sapiens) (P00390 whole entry, looked up): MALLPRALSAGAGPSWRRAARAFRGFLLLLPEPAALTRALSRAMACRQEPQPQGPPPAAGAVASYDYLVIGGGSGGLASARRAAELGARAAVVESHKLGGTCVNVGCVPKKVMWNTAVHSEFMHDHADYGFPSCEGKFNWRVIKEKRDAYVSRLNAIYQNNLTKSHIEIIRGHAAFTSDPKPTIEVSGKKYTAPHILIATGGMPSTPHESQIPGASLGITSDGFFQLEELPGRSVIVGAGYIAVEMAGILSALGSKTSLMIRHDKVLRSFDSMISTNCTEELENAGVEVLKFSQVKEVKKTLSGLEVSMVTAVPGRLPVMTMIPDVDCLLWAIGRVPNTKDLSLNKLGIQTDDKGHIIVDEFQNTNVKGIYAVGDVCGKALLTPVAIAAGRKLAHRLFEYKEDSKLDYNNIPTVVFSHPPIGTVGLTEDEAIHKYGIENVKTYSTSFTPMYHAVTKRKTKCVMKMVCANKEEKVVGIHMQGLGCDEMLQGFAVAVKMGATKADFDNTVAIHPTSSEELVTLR
Three microliters of reagents (100 microM NADPH and 60 nM hGR or 100 microM NADPH as no-enzyme control) was dispensed into 1,536-well black clear-bottomed plates (Buffer: 0.1 M potassium phosphate, pH 7.4/10 mM EDTA, 0.01 % Tween-20). Compounds (23nl) was transferred via Kalypsys pin tool equipped with 1536-pin array. The plates were incubated for 15 min at room temperature, and 1microl aliquot of 500 microM NADPH was added, immediately followed by a 1 microl aliquot of 15 mM DTNB (3 mM final concentration) to start the reaction. The plate was transferred to a ViewLux high-throughput CCD imager (Perkin-Elmer, Wellesley, MA) where kinetic measurements (one read per 5 min for 6 reads, total time 25 min) of the TNB absorbance was acquired using a 405 excitation filter.
On to `O=C(/C=C/c1ccco1)Nc1cccc(-c2nc3ccccc3[nH]2)c1`, for which the molecule was called inactive. Regarding `CC1CCN(C(=O)c2ccc(S(=O)(=O)Cc3cc(F)ccc3F)c([N+](=O)[O-])c2)CC1`, the call was inactive. With `Cc1ccccc1-c1nc(CS(=O)(=O)CC(=O)N2CCc3ccccc3C2)c(C)o1` the entry was “inactive”.
